High-throughput results (PubChem BioAssay)
Hits are enriched below; roughly 4.5% of the tested compounds scored in any of these assays.
DAX1 inh-1: inhibitors of DAX1 repression of SF-1 activated StAR promoter; 370,000 compounds, 1.1% hits; AID 652010; HEK293T StAR-luciferase reporter, SF-1/DAX-1 repression relief; inhibition, % at 6.8 µM;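 active = inhibition above the mean over all tested compounds plus 3 SD, cut at about 3.6% in these data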;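 note: 0% = DAX-1 cells with DMSO and 100% = cells lacking DAX-1 with DMSO; higher inhibition means more luminescence from relief of DAX-1 repression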
hcDAF12 agonist: H. contortus DAF-12 activation, primary screen; HEK293 hcDAF-12 lit1-tk-luc reporter, luminescence; 0% DMSO, 100% Δ7-dafachronic acid; activation, % at 6.8 µM; 370,000 compounds, 1.4% hits;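 active = activation above the mean of all tested compounds plus 3 SD, cut at about 5.5% in these data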;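 note: 100% = response to 3 µM Δ7-dafachronic acid high control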
hgDAF-12 ag: agonists of H. glycines DAF-12 nuclear receptor | activation, % at 6.8 µM | HEK293 GAL4-hgDAF12 UAS-luciferase reporter, agonist luminescence; normalized to butyrate control | 370,000 compounds, 1.8% hits;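 active = activation above a cutoff set at the mean of all screened compounds plus 3 SD, cut at about 10% in these data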;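 note: 0% = DMSO wells and 100% = sodium butyrate wells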
ssDAF-12 act: activates DAF-12 receptor from parasite S. stercoralis; HEK293 ssDAF-12/GRIP1 lit1-tk-luc reporter, luminescence; % of 3 µM dafachronic acid response; activation, % at 6.8 µM; 370,000 compounds, 1% hits; AID 652126;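 active = activation above the mean over all tested compounds plus 3 SD, cut at about 0.9% in these data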;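 note: 0% = DMSO-only wells and 100% = 3 µM delta7-dafachronic acid wells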
FXN GAA850 act: frataxin GAA850 promoter activation | HEK293 lucGAA850 FXN promoter luciferase reporter, 24 h; percent of 10 µM SAHA response | activation, % at 6 µM | 360,000 compounds, 0.56% hits;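 active = activation above the average of all compounds screened plus 3 SD, cutoff fixed separately per campaign, cut at about 7.5% in these data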;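 note: 0% = DMSO wells and 100% = 10 µM SAHA wells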
DAX1 inh-2: NR0B1 (DAX1) inhibition | P51843 | HEK293 Gal4-DAX1 luciferase reporter, luminescence | inhibition, % at 6.75 µM | 340,000 compounds, 0.99% hits | AID 504766;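 active = inhibition above the mean over all tested compounds plus 3 SD, cut at about 4.2% in these data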;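 note: 0% = DAX1-transfected cells with DMSO and 100% = empty-vector control cells with DMSO; inhibition shows as a rise in luminescence from relieved DAX1 repression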
hgDAF12 ag: confirmation of H. glycines DAF-12 agonists; AID 743050; 3,300 compounds, 80% hits; HEK293 GAL4-hgDAF12 luciferase reporter, agonist mode; percent of butyrate response; shares compounds with hgDAF-12 ag; activation, % at 6.8 µM;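 active = mean activation over triplicate wells above the hit cutoff derived from the earlier primary screen, cut at about 11% in these data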;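 note: 0% = DMSO low control and 100% = 2 mM sodium butyrate high control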
LXR ag 2: activates human LXR-beta, counter-screen for DAF-12 agonists; activation, % at 6.8 µM; shares compounds with hgDAF-12 ag; HEK293 Gal4-LXR luciferase reporter, 24 h; 3,300 tested, under 10 active;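 active = mean activation of the triplicate above a set limit carried over from the primary screen, none filed active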
Target sequence (P55055 whole entry, looked up, the tested form may be a part): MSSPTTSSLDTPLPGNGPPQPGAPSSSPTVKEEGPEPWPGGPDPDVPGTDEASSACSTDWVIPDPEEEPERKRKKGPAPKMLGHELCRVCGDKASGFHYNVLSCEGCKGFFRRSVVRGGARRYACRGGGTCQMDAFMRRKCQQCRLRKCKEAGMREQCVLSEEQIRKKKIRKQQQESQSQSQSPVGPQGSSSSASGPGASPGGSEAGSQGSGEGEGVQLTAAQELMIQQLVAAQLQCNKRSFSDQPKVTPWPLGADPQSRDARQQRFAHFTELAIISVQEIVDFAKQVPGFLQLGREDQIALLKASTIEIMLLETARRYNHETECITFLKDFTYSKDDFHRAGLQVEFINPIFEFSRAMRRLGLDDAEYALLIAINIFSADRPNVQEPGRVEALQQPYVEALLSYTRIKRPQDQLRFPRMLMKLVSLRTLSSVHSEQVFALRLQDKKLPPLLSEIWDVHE
* hit, by the source's call; nt = no result given.

SMILES	DAX1 inh-1	hcDAF12 agonist	hgDAF-12 ag	ssDAF-12 act	FXN GAA850 act	DAX1 inh-2	hgDAF12 ag	LXR ag 2
O=C(/C=C/c1ccc2c(c1)OCO2)c1cccnc1	0	0	-2	-1	2	0	nt	nt
Cc1ccccc1S(=O)(=O)Nc1nc2ccccc2nc1N1CCc2ccccc2C1	2	5	14*	0	5	0	10	0
Cc1ccc(O)c(NC(=O)c2cc(-c3ccc(F)cc3)on2)c1	0	0	3	-1	4	0	nt	nt
Cc1nc2nc(CSc3ccc(Cl)cc3)cc(=O)n2[nH]1	0	-1	2	-1	0	2	nt	nt
CCCC(CCC)C(=O)Nc1ccc2c(c1)N(C(=O)CCN1CCN(C)CC1)c1ccccc1CC2	0	0	-2	0	0	-2	nt	nt
COc1ccc(CNC(=O)c2ccc3c(c2)N(C)CCS3)cc1	0	-2	7	-1	-1	1	nt	nt
CC(C)NC(=O)CCn1nnc(-c2cccs2)n1	0	-4	0	-1	nt	nt	nt	nt
COc1ccc(S[C@]2(C(=O)N3CCN(c4ncccn4)CC3)CC(=O)N(C(=O)/C=C/c3ccccc3)[C@@H]2c2ccc(OC)cc2)cc1	1	-1	-3	-1	nt	nt	nt	nt
O=C(Nc1ccc2c(c1)OCCO2)NC12CC3CC(CC(C3)C1)C2	2	4	14*	-1	3	1	17*	1
COc1ccc2cc(C3=CC(=O)CCC3)ccc2c1	2	6.2*	16*	0	7	4	16*	1
Cn1c(Cc2cccs2)nnc1SCC(=O)Nc1ccc2c(c1)OCCO2	-1	-1	2	-1	nt	nt	nt	nt
O=C(Nc1sc2c(c1C(=O)O)CCCCC2)c1ccco1	3	5	3	0	4	0	nt	nt
CC(COc1ccc(Br)cc1)CN1CCC(C(O)(c2ccccc2)c2ccccc2)CC1 (stereo not given)	0	-1	0	-1	nt	nt	nt	nt
Cc1ccc(/C=C/C(=O)N2CCCC(C)C2)cc1 (stereo not given)	4.4*	3	15*	1.2*	2	0	14*	1
S=C(c1ccc(-c2ccccc2Cl)o1)N1CCOCC1	nt	nt	nt	nt	4	1	nt	nt
O=C(Nc1ccccc1O)c1ccc(Cl)cc1	2	5.8*	22*	1.3*	6	4.4*	29*	0
Cc1ccccc1-c1nnc(-c2ccc(Cl)cc2)o1	1	5	7	-1	5	1	nt	nt
O=C(COc1ccc(Br)cc1Br)NC(=S)Nc1cccc(CO)c1	1	2	10	-1	4	0	nt	nt
COc1ccc2nc(NC(=O)c3ccc(F)cc3)sc2c1	2	0	14*	0	3	4.7*	13*	1
O=C(N/N=C/c1cn(-c2ccccc2)nc1-c1cc2ccccc2o1)c1c[nH]c2ccccc12	2	4	19*	1	4	1	13*	1
O=C(N/N=C/c1ccccc1OC(=O)c1ccc2c(c1)OCO2)c1ccccc1	1	1	3	-1	3	2	nt	nt
CCN(CC)CCOC(=O)c1ccc(NC(=O)c2cn(-c3ccccc3)nc2-c2cccs2)cc1	3	4	15*	0	6	2	8	0
Nc1nc(Nc2ccccc2F)sc1C(=O)c1ccccc1	0	3	19*	-1	-2	2	19*	1
O=C(Nc1ccccc1)c1ccc(F)cc1F	0	2	2	0	3	1	nt	nt
COc1ccc2nc(N(CCN(C)C)C(=O)c3ccc4ncsc4c3)sc2c1	3.9*	6.0*	14*	0	4	0	19*	1
SMILES	DAX1 inh-1	hcDAF12 agonist	hgDAF-12 ag	ssDAF-12 act	FXN GAA850 act	DAX1 inh-2	hgDAF12 ag	LXR ag 2
Cc1ccc2nc(-c3ccc(NC(=O)CSc4nnc(Cc5cccs5)n4C)cc3)sc2c1	2	4	13*	0	nt	nt	16*	1
CNc1cccc(-c2cccc(O)c2)n1	2	0	17*	-1	1	nt	9	0
CSc1ccc(/C=N/NC(=O)c2cccs2)cc1	3	6.3*	16*	0	3	nt	18*	1
CC[C@H](CCC(=O)N(c1ccccc1)c1ccccc1)c1ccc(C)cc1	-1	-1	1	-1	nt	nt	nt	nt
CCCCNC(=S)N(CCCO)Cc1cc2cc3c(cc2[nH]c1=O)OCCO3	0	0	0	-1	1	1	nt	nt
COc1ccc(C(=O)Nc2cc(C)on2)c(OC)c1	2	3	15*	0	5	0	13*	1
CCCCN1C(=O)/C(=C/C=C2\SCCN2C)SC1=S	3	0	14*	0	9.8*	3	10	1
O=C(OC12CCCN(C1)/C(=C/c1ccncc1)C2)c1ccccc1 (stereo not given)	-3	-5	-5	-2	nt	nt	nt	nt
O=S(=O)(Nc1nc2ccccc2nc1N1CCN(c2ccccn2)CC1)c1ccc(Cl)cc1	0	0	2	-1	2	1	nt	nt
N/C(=N\OC(=O)C12CC3CC(CC(C3)C1)C2)c1ccccc1	-1	3	0	-1	2	2	nt	nt
O=C(Nc1ccc2c(c1)CCC2)c1cc(F)cc(F)c1	4.1*	0	14*	0	4	2	13*	0
COc1ccc(-c2cc(OC)c3ccccc3n2)cc1	0	4	1	-1	3	2	nt	nt
C(=N\Nc1nc(-c2cccnc2)nc2ccccc12)/c1ccccc1	0	3	1	-2	2	nt	nt	nt
COc1ccc(N2C(=O)c3ccccc3NC23CCCC3)cc1	4.5*	4	14*	0	4	0	9	0
Cc1ccc(-n2c(Cc3cccs3)nnc2SCc2ccc(Br)cc2)cc1	0	-4	-2	-1	nt	nt	nt	nt
Cc1ccc(CN2CCN(CC(C)C)C(CCO)C2)s1 (stereo not given)	0	4	15*	0	5	3	10	0
Clc1ccc2nc(CNc3nc(N4CCOCC4)nc4c3ncn4-c3ccsc3)[nH]c2c1	nt	-6	-10	-3	nt	nt	nt	nt
CCn1ncc(/C=C/C(=O)c2ccccc2)c1C	1	4	17*	0	5	3	13*	1
Cc1ccccc1Nc1nc2ccccc2s1	2	6.2*	17*	0	4	6.2*	18*	1
CC(OC(=O)c1cccc(S(=O)(=O)N2CCOCC2)c1)C(=O)NC1CCCCC1C (stereo not given)	0	0	18*	-1	-1	0	0	0
C/C(=N\Nc1nccnc1Cl)c1ccc([N+](=O)[O-])cc1	2	4	15*	1	4	1	2	0
CCn1c(SCC(=O)Nc2ccccc2-c2ccccc2)nnc1-c1ccc(C)cc1	0	-2	0	-1	nt	nt	nt	nt
